# Measurements as given in the supplement of paper PMC12339681.
# Tested on: PBMC-derived induced microglia-like cells (piMGLC)
# Assay: synaptosome phagocytic index relative to DMSO control (fraction of DMSO); higher = more phagocytosis
# Conditions: concentration: 10 uM (2 uM for compounds listed in Table S2); pretreatment time: 24 h; assay time: 3 h
row,Structure (SMILES),synaptosome phagocytic index
1,CN(C)C(=O)c1cc2cnc(Nc3ccc(N4CCNCC4)cn3)nc2n1C1CCCC1 [Ribociclib_succinate],0.592
2,C[C@H](Cn1cnc2c(N)ncnc21)OCP(=O)(O)O [Tenofovir],0.906
3,CC(C)c1c(C(=O)Nc2ccccc2)c(-c2ccccc2)c(-c2ccc(F)cc2)n1CC[C@@H](O)C[C@@H](O)CC(=O)O [Atorvastatin_(hemicalcium_salt)],0.823
4,CCC(CC)O[C@@H]1C=C(C(=O)O)C[C@H](N)[C@H]1NC(C)=O [Oseltamivir_acid],0.782
5,O=C(O)c1ccccc1O [Salicylic_acid],0.557
6,O=NN(CCCl)C(=O)NC1CCCCC1 [Lomustine],0.897
7,Fc1c(Br)cccc1Nc1ncnc2cc3c(cc12)OCCO3,0.118
8,CS(=O)(=O)OCCCCOS(C)(=O)=O [Busulfan],0.829
